The values below come from PubChem BioAssay AID624098 (National Center for Advancing Translational Sciences (NCATS), 2012).

Inconclusive results are not listed. Activity calls are given as the source filed them.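 The calls were made as follows: active = immobility above 50% at 10 µM after 1 hour; inconclusive = immobility from 15% to 50% at 1 hour; inactive = immobility below 15%.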

One assay can be described thus: Assay for General Anesthetic Phenotype in Xenopus Tadpoles. As to conditions: startle-response immobility, 1 h, at 10 µM, stronger effect = higher value. An excerpt:
Anesthetic development has remained a largely empirical process. There are growing concerns about the cognitive effects of known general anesthetics and acceleration of the onset of neurodegenerative disease. The compounds' toxicity and multiple specific binding targets in the mammalian brain [4] has made them less attractive as drug leads. This assay was designed for the in vivo follow-up testing of compounds in tadpoles. References: [1] S.L. Bianchi, T. Tran, C. Liu, S. Lin, Y. Li, J.M. Keller, R.G. Eckenhoff, and M.F. Eckenhoff, Brain and behavior changes in 12-month-old Tg2576 and nontransgenic mice exposed to anesthetics. Neurobiol Aging 29 (2008) 1002-10. Z. Xie, Y. Dong, U. Maeda, R.D. Moir, W. Xia, D.J. Culley, G. Crosby, and R.E. Tanzi, The inhalation anesthetic isoflurane induces a vicious cycle of apoptosis and amyloid beta-protein accumulation. J Neurosci 27 (2007) 1247-54. P. Honegger, and J.M. Matthieu, Selective toxicity of the general anesthetic propofol for GABAergic neurons in rat brain cell cultures. J Neurosci Res 45 (1996) 631-6. M.F. Eckenhoff, K. Chan, and R.G. Eckenhoff, Multiple specific binding targets for inhaled anesthetics in the mammalian brain. J Pharmacol Exp Ther 300 (2002) 172-9. C.A. Butts, J. Xi, G. Brannigan, A.A. Saad, S.P. Venkatachalan, R.A. Pearce, M.L. Klein, R.G. Eckenhoff, and I.J. Dmochowski, Identification of a fluorescent general anesthetic, 1-aminoanthracene. Proc Natl Acad Sci U S A 106 (2009) 6501-6. W.A. Lea, J. Xi, A. Jadhav, L. Lu, C.P. Austin, A. Simeonov, and R.G. Eckenhoff, A high-throughput approach for identification of novel general anesthetics. PLoS One 4 (2009) e7150.
Pre-limb bud Xenopus tadpoles were obtained in large batches from Nasco, Inc. Batches of 10 tadpoles were placed in 20 mm Petri dishes with approximately 20 ml of pond water ("pond water" is approximately a 20-fold dilution of Ringers saline solution). Compounds were added to the pond water from DMSO stock to obtain 100, 10 and 1 microM concentrations. Tadpoles were then incubated with these solutions for 1 hour, and then scored for "anesthesia". Anesthesia in this case is lack of movement in response to a sharp tap on the Petri dish lid, i.e., a lack of startle response. This correlates well to the loss of righting reflex in rodents and the loss of consciousness in humans. The pond water is then changed, and the return of a startle response is monitored for 24 hours. Immobility at 24 hours is considered death.
Take `CC(C)COc1ccc(-c2ccc(=O)n(CC(=O)NCCc3ccccc3)n2)cc1`: the immobility was 100% (active).
Same read-out and setting: the figure for `Cc1ccccc1-c1ccc(=O)n(CC(=O)NCCc2ccccc2)n1` is 0% (inactive); for `CC(C)c1ccc(=O)n(CC(=O)NCCc2ccccc2)n1` it is 0% (inactive).

Still in this assay, the particulars now being: startle-response immobility, 1 h, measured here: 24 h immobility, toxicity/death, at 10 µM.
`CC(C)COc1ccc(-c2ccc(=O)n(CC(=O)NCCc3ccccc3)n2)cc1` came in with an immobility of 0%.
The same measure, in the same setting: the figure for `Cc1ccccc1-c1ccc(=O)n(CC(=O)NCCc2ccccc2)n1` is 10%.
As for `CC(C)c1ccc(=O)n(CC(=O)NCCc2ccccc2)n1`, the immobility was found to be 5%.
